Assay results reported in PubChem BioAssay (NCATS).
Inconclusive results are not listed. Where a call stands in place of a potency, no number is given. Activity calls are given as the source filed them. Calls follow the shape of the dose curve; as a rule, active = well fitted inhibition curve with a large enough effect; inconclusive = small, poorly fitted or top-dose-only effect; inactive = flat fitted curve, though single readings scatter.
Potency is read from the fitted curve at half-maximal effect.

What follows are compounds tested on Zika virus NS2B-NS3 protease (assay: Primary screen GU AMC qHTS for Zika virus inhibitors (AID 1347154; also: nearly all actives have a fitted effect of over 70% in size)). Conditions: Zika NS2B-NS3 unlinked protease, AMC fluorogenic substrate; series mostly up to 54.1 µM.
Summary of the method: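 Unlinked Zika NS2B hydrophilic domain/NS3 protease domain noncovalent complex (25 nM final) in 10 mM Tris-HCl pH 8.0, 0.01% Tween 20, with AMC peptide substrate. Fluorescence (ex 340, em 450 nm) change over 15 min, room temperature; percent inhibition fitted to 4-parameter Hill equation.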
For `CCC(=O)c1c(O)cc(O)cc1O`, the Potency was “inactive”.
In the case of `CNCC[C@@H](Oc1ccccc1C)c1ccccc1`, the Potency is reported as “inactive”.
`CC(C)NC[C@@H](O)COc1cccc2ccccc12` was tested, and the Potency was “inactive”.
`CN(C)CCOc1ccccc1Cc1ccccc1` was tested, and the Potency was “inactive”.
With `O=C(N/N=C/c1ccccc1O)c1ccncc1` the Potency was “inactive”.
With `O=C1c2ccccc2C(=O)C1c1ccccc1` the Potency was “inactive”.
`CC(C)=CCC1C(=O)N(c2ccccc2)N(c2ccccc2)C1=O` was tested, and the Potency was “inactive”.
With `CC(C)(CO)[C@@H](O)C(=O)NCCCO` the Potency was “inactive”.
With `CCN1CCC[C@H]1CNC(=O)c1c(OC)ccc(Br)c1OC` the Potency was “inactive”.
For `CC(=O)Oc1ccc(C(=C2CCCCC2)c2ccc(OC(C)=O)cc2)cc1`, the Potency was “inactive”.
With `C/C=C(/C(=C/C)c1ccc(O)cc1)c1ccc(O)cc1` the Potency was “inactive”.
`CCOC(=O)OC(C)OC1=C(C(=O)Nc2ccccn2)N(C)S(=O)(=O)c2ccccc21` (centres undefined) was tested, and the Potency was “inactive”.
For `COc1cc2c(cc1OC)C(=O)C(CC1CCN(Cc3ccccc3)CC1)C2` (centres undefined), the Potency was “inactive”.
In the case of `CCCN1CCCC[C@H]1C(=O)Nc1c(C)cccc1C`, the Potency is reported as “inactive”.
For `CCOC(=O)[C@H](CCc1ccccc1)N[C@@H](C)C(=O)N1Cc2ccccc2C[C@H]1C(=O)O`, the Potency was “inactive”.
In the case of `CC(=O)N/N=C/c1ccc([N+](=O)[O-])o1`, the Potency is reported as “inactive”.
For `c1ccc(CNCCNCc2ccccc2)cc1`, the Potency was “inactive”.
With `Cc1c(C)n(Cc2ccccc2)c2ccc(C(=O)OCCN(C)C)cc12` the Potency was “inactive”.
For `CCCCC1=NC2(CCCC2)C(=O)N1Cc1ccc(-c2ccccc2-c2nn[nH]n2)cc1`, the Potency was “inactive”.
In the case of `NC(=O)c1cc[n+](CC2=C(C(=O)[O-])N3C(=O)[C@@H](NC(=O)Cc4cccs4)[C@H]3SC2)cc1`, the Potency is reported as “inactive”.
`CCCCCC=CCC=CCCCCCCCC(=O)OCC` was tested, and the Potency was “inactive”.
`CN1CCC[C@@H]1c1cccnc1` was tested, and the Potency was “inactive”.
With `CCCC(=O)Nc1ccc(OCC(O)CNC(C)C)c(C(C)=O)c1` (centres undefined) the Potency was “inactive”.
With `CCN(CCCCOC(=O)c1ccc(OC)c(OC)c1)C(C)Cc1ccc(OC)cc1` (centres undefined) the Potency was “inactive”.
`Cc1cc2c(cc1CC(=O)c1sccc1S(=O)(=O)Nc1onc(C)c1Cl)OCO2` was tested, and the Potency was “inactive”.
`Cc1ccc(O)c2ncccc12` was tested, and the Potency was “inactive”.
`CC/C(=C(/CC)c1ccc(O)cc1)c1ccc(O)cc1` was tested, and the Potency was “inactive”.
In the case of `CCCCCCCCCCCCCCCCCC(=O)OCC(O)CO` (centres undefined), the Potency is reported as “inactive”.
`Cc1cc(N)c2cc(NC(=O)Nc3ccc4nc(C)cc(N)c4c3)ccc2n1` was tested, and the Potency was 14.1 µM (active).
For `CC[N+](CC)(CCNC(=O)C(=O)NCC[N+](CC)(CC)Cc1ccccc1Cl)Cc1ccccc1Cl`, the Potency was “inactive”.
`COc1cc2c(cc1OC)C(C(C(=O)N(CCc1ccc(OC)c(OC)c1OC)CCc1ccc(OC)c(OC)c1OC)c1ccccc1)=NCC2` (centres undefined) was tested, and the Potency was “inactive”.
In the case of `CN=C(NC#N)Nc1ccc(C2=NNC(=O)CC2C)cc1` (centres undefined), the Potency is reported as “inactive”.
In the case of `COc1cccc(CCc2ccccc2OCC(CN(C)C)OC(=O)CCC(=O)O)c1` (centres undefined), the Potency is reported as “inactive”.
In the case of `CCCSS/C(CCO)=C(\C)N(C=O)Cc1cnc(C)nc1N`, the Potency is reported as “inactive”.
In the case of `CN1C(CCl)Nc2cc(Cl)c(S(N)(=O)=O)cc2S1(=O)=O` (centres undefined), the Potency is reported as “inactive”.
For `C[C@]12CCC(=O)C=C1[C@@H]1C[C@@H]1[C@H]1[C@@H]3[C@@H]4C[C@@H]4[C@@]4(CCC(=O)O4)[C@@]3(C)CC[C@@H]12`, the Potency was “inactive”.
For `O=C(OCCOCCO)c1ccccc1Nc1cccc(C(F)(F)F)c1`, the Potency was “inactive”.
In the case of `C=C1C(=C/C=C2\CCC[C@]3(C)[C@@H]([C@H](C)/C=C/[C@@H](O)C4CC4)CC[C@@H]23)C[C@@H](O)C[C@@H]1O`, the Potency is reported as “inactive”.
With `Nc1ccc(C(=O)Nc2ccccc2N)cc1` the Potency was “inactive”.
